# According to PubChem BioAssay (NCI):
# About 83,000 compounds went through this panel and 20% of them were active in at least one assay; those are over-represented in the sample as a whole.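 The endpoint reported here, percent growth, reads 100 for growth as untreated, 0 for no net growth and -100 for all cells dead.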 The source made the active and inactive calls. The calls were made as follows: active = growth percent below 10; inactive = the rest.
# Test system: HOP-62 NSCLC
# Experiment: NCI-60 one-dose screen, 48 h (100 = growth as untreated, 0 = no growth, -100 = all killed)
# Conditions: 10 µM unless noted
row,SMILES,growth
1,COc1ccc2cc(C(C)C(=O)Nc3ccc(S(=O)(=O)Nc4cc(C)on4)cc3)ccc2c1 (stereo unspecified),88.5% (inactive)
2,CN1CCN(Cc2ccc(NC(=O)c3ccc(C#Cc4c(N)ncc5ccc(F)cc45)cc3)cc2C(F)(F)F)CC1,-39.2% (active)
3,CSC1=Nc2c(c(C)c(-c3ccccc3)n2CCCCl)C2=NC(=O)CN12,64.3% (inactive)
4,Cc1ncc(C(=O)Nc2ccc(CN3CCN(C)CC3)c(C(F)(F)F)c2)cc1C#Cc1cnc(NC2CC2)c2ncccc12,16.9% (inactive)
5,Oc1ccc([S+](c2ccc(O)cc2)c2ccc(O)cc2)cc1,94.3% (inactive)
6,Oc1ccc2ccccc2c1/C=N\Nc1ccccn1,-8.47% (active)
7,CCCNC(=O)Oc1ccc(/C(=C(/CC)Cc2ccccc2)c2ccc(OCCN(CC)CC)cc2)cc1,84.2% (inactive)

# Test system: HOP-92 NSCLC
# Experiment: as above
# Conditions: 10 µM
row,SMILES,growth
1,Cc1cc(CSc2ccc(Cl)cc2)ccc1N,85.2% (inactive)
2,CC(=O)C(CO)C(=O)Nc1ccccc1 (stereo unspecified),96.6% (inactive)
3,Cc1nc2ccccc2c(=O)n1-c1cccc(OCc2cn(-c3cccc(O)c3)nn2)c1,81.6% (inactive)
4,CCCCCCCCCCN1CC2CCCCC2C1 (stereo unspecified),56.4% (inactive)
5,CCCCN(CCC)CCCCCCCCCCN1CCCc2ccccc21,48.8% (inactive)
6,C/C=C(/C)C(=O)OC1C=C(CO)C(=O)C(OC(=O)/C(C)=C\C)C1C(C)C (stereo unspecified),-72.8% (active)
7,O=C1C(Cl)=C(Nc2ccc(Nc3ccccc3)c(NC3=C(Cl)C(=O)c4ccccc4C3=O)c2)C(=O)c2ccccc21,45.3% (inactive)
8,CN1CCN(Cc2ccc(NC(=O)c3cncc(C#Cc4c(N)ncc5ccc(F)cc45)c3)cc2C(F)(F)F)CC1,-22.7% (active)
9,COc1cccc(CNC(=O)c2cccc(C3CC(=O)c4c(cc(OC)c(OC)c4OC)O3)c2)c1 (stereo unspecified),19.8% (inactive)
10,COC(=O)C1CC(=O)N(C(=O)Nc2ccc(Cl)cc2Cl)C1 (stereo unspecified),83.1% (inactive)
11,O=C(/C=C\c1ccc(NCc2ccc(C(=O)O)cc2)cc1)CCl,99.7% (inactive)
12,CC1(C)NC(=S)NC1=O,101% (inactive)
13,Cc1ccc(C(=O)Nc2ccc(CN3CCN(C)CC3)c(C(F)(F)F)c2)cc1C#Cc1cncc2ncccc12,-30.7% (active)
14,COc1ccc(-c2nc(N)n(C(=S)Nc3ccccc3)n2)cc1,85.8% (inactive)
15,O=C(O)c1ccc(-c2nn(-c3ccc(C(=O)O)cc3)cc2CNc2ccc(Br)cc2)cc1,102% (inactive)
16,CCS(=O)(=O)N[C@@H]1O[C@H](COC(C)=O)C(OC(C)=O)[C@H](OC(C)=O)C1OC(C)=O (stereo partly specified),95.4% (inactive)
17,CCC(C)(C)c1ccc(OCCCCCCN2CCN(c3ccc(C)c(Cl)c3)CC2)cc1,82.6% (inactive)
18,Cc1ncc(C(=O)Nc2ccc(CN3CCN(C)CC3)c(C(F)(F)F)c2)cc1C#Cc1c(N)ncc2ccccc12,-37.9% (active)
19,COc1ccc2cnc(N)c(C#Cc3cc(C(=O)Nc4ccc(CN5CCN(C)CC5)c(C(F)(F)F)c4)cnc3C)c2c1,20.1% (inactive)
20,COc1ccc(-c2nc(SCC(C)C)nc(Nc3ccc(C(=O)O)cc3)c2C#N)cc1,89% (inactive)

row,SMILES,growth
1,CCCCCCCCCCCCCCCCC(=O)O.CCCCCCCCCCCCCCCCCC(=O)O.CCCCCCCCCCCCCCCCCC(=O)O.CCCCCCCCCCCCCCCCCC(=O)O.CCCCCCCCCCCCCCCCCC(=O)O.CO[CH-]OC12COC1CC(O)C1(C)C(O)C(OC(C)O)C3=C(C)C(OC(=O)C(O)C([NH-])c4ccccc4)CC(O)(C(OC(=O)c4ccccc4)C21)C3(C)C.[Cu+].[Zn].[Zn].[Zn].[Zn].[Zn] (stereo unspecified),41.5% (inactive)
2,O=C1c2cc([N+](=O)[O-])ccc2-c2cc(Cl)c(NC(=O)C(F)(F)F)cc21,99.4% (inactive)
3,CCCNC(=O)Oc1ccc(/C(=C(/C)Cc2ccc(OC)cc2)c2ccc(OCCN3CCCCC3)cc2)cc1,61% (inactive)
4,CC(=O)CCS(=O)c1ccccc1 (stereo unspecified),92.8% (inactive)
5,N#CC1=C(N2CCOCC2)NC2c3ccccc3Sc3ccccc3N2C1=N (stereo unspecified),84.5% (inactive)
6,CC(C)(C)OC(=O)N1C/C(=C\c2ccccc2)C(=O)/C(=C/c2ccccc2)C1,69.4% (inactive)
7,N#Cc1ccc(NC2c3ccccc3CC2O)cc1 (stereo unspecified),85% (inactive)
8,CC([C@H]1CCC2C3CCC4C[C@@H](N)CC[C@]4(C)C3CC[C@@]21C)N(C)C (stereo partly specified),53.1% (inactive)
9,CCN(CC)c1ccc2nc3ccc(N=Nc4ccc(O)cc4)cc3[n+](-c3ccccc3)c2c1,88.4% (inactive)
10,CC(C)CSc1nc(-c2ccc(F)cc2)c(C#N)c(N2CCCCC2)n1,97.5% (inactive)
11,Cc1ccc(C(=O)Nc2ccc(CN3CCN(C)CC3)c(C(F)(F)F)c2)cc1C#Cc1cnc(N)c2ccc(C#N)cc12,13.7% (inactive)
12,CCCCCN1CCN(C(CC(=O)c2ccccc2)C(=O)c2ccccc2)CC1 (stereo unspecified),83.4% (inactive)
13,COc1ccc2cc(C(C)C(=O)Nc3ccc(S(=O)(=O)Nc4cc(C)on4)cc3)ccc2c1 (stereo unspecified),102% (inactive)
14,CN1CCN(Cc2ccc(NC(=O)c3ccc(C#Cc4c(N)ncc5ccc(F)cc45)cc3)cc2C(F)(F)F)CC1,-2% (active)
15,CSC1=Nc2c(c(C)c(-c3ccccc3)n2CCCCl)C2=NC(=O)CN12,64.7% (inactive)
16,Cc1ncc(C(=O)Nc2ccc(CN3CCN(C)CC3)c(C(F)(F)F)c2)cc1C#Cc1cnc(NC2CC2)c2ncccc12,33.4% (inactive)
17,Oc1ccc([S+](c2ccc(O)cc2)c2ccc(O)cc2)cc1,92.2% (inactive)
18,Oc1ccc2ccccc2c1/C=N\Nc1ccccn1,-15.1% (active)
19,CCCNC(=O)Oc1ccc(/C(=C(/CC)Cc2ccccc2)c2ccc(OCCN(CC)CC)cc2)cc1,55.7% (inactive)
